Key:
Settings in all cases: concentration: 1 μM, replicates: in singlicate; n = 1
PCTK2 = test system: T1, PCTK2
T1 construct: gene CDK17

PCTK3 = test system: T2, PCTK3
T2 construct: gene CDK18

PDGFRA = test system: PDGFRA
PDGFRB = test system: PDGFRB
PDPK1 = test system: PDPK1
PFTAIRE2 = test system: PFTAIRE2
PFTK1 = test system: T3, PFTK1
T3 construct: gene CDK14

PHKG1 = test system: PHKG1
PHKG2 = test system: PHKG2
PIK3C2B = test system: PIK3C2B
PIK3C2G = test system: PIK3C2G
PIK3CA = test system: PIK3CA
PIK3CB = test system: PIK3CB
PIK3CD = test system: PIK3CD
PIK3CG = test system: PIK3CG
PIK4CB = test system: T4, PIK4CB
T4 construct: gene PI4KB

PIKFYVE = test system: PIKFYVE
PIM1 = test system: PIM1
PIM2 = test system: PIM2
PIM3 = test system: PIM3
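Also: KINOMEscan kinase panel screen.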

Row | SMILES | %Inh (PCTK2) [%] | %Inh (PCTK3) [%] | %Inh (PDGFRA) [%] | %Inh (PDGFRB) [%] | %Inh (PDPK1) [%] | %Inh (PFTAIRE2) [%] | %Inh (PFTK1) [%] | %Inh (PHKG1) [%] | %Inh (PHKG2) [%] | %Inh (PIK3C2B) [%] | %Inh (PIK3C2G) [%] | %Inh (PIK3CA) [%] | %Inh (PIK3CB) [%] | %Inh (PIK3CD) [%] | %Inh (PIK3CG) [%] | %Inh (PIK4CB) [%] | %Inh (PIKFYVE) [%] | %Inh (PIM1) [%] | %Inh (PIM2) [%] | %Inh (PIM3) [%]
1 | CNc1nccc(-c2ccc3c(N)n[nH]c3c2)n1 [GSK2206003] | 19 | 18 | 13 | 77 | 62 | 16 | 10 | 6 | 43 | 0 | 1 | 0 | 0 | 0 | 17 | 0 | 0 | 18 | 0 | 13
2 | N#Cc1cnc2cc(-c3cnc(CNCCN4CCOCC4)s3)ccc2c1Nc1ccc(Oc2ccccc2)cc1 [GW664114] | 11 | 18 | 0 | 24 | 0 | 22 | 18 | 0 | 0 | 0 | 0 | 0 | 0 | 7 | 0 | 11 | 100 | 11 | 0 | 8
3 | Cl.N#CCc1ccc(Nc2nccc(Nc3ccc(Oc4ccccc4)cc3)n2)cc1 [GW639905] | 0 | 8 | 31 | 99.6 | 17 | 4 | 0 | 0 | 0 | 0 | 7 | 0 | 0 | 0 | 0 | 0 | 13 | 0 | 0 | 0
4 | CN(c1ccc(NC(=O)N2CCN(CCCN3CCOCC3)CC2)cc1)c1ccnc(Nc2ccc(CS(C)(=O)=O)cc2)n1.Cl [GW830899] | 10 | 0 | 73 | 99.4 | 2 | 14 | 0 | 40 | 0 | 0 | 0 | 0 | 0 | 0 | 0 | 100 | 0 | 16 | 0 | 0
5 | CC(C)(C)c1ccc(C(=O)Nc2cn3cc(-n4ccnc4)ccc3n2)cc1 | 14 | 0 | 61 | 96.9 | 1 | 8 | 10 | 40 | 13 | 0 | 32 | 0 | 3 | 0 | 4 | 2 | 5 | 7 | 0 | 0
6 | O=C(Nc1n[nH]c2nc(-c3cccc(O)c3)ccc12)C1CC1 [SB-711805] | 35 | 0 | 52 | 50 | 5 | 21 | 4 | 0 | 0 | 4 | 16 | 0 | 0 | 0 | 17 | 12 | 15 | 11 | 81 | 10
7 | O=C(O)C(F)(F)F.O=c1[nH]ccc2nc(N[C@@H]3CCNC3)nc(Nc3ccc4c(c3)S(=O)(=O)CC4)c12 [GSK2181306] | 71 | 38 | 94.1 | 99.6 | 93.5 | 14 | 14 | 96.9 | 93.7 | 12 | 23 | 9 | 100 | 34 | 86 | 0 | 0 | 89 | 96.6 | 99
8 | COc1cc(Nc2ccnc3cc(-c4ccncc4)ccc23)cc(OC)c1OC.Cl [GW494610] | 0 | 0 | 73 | 97.2 | 0 | 12 | 0 | 15 | 0 | 0 | 0 | 0 | 0 | 0 | 0 | 0 | 0 | 11 | 0 | 0
9 | Fc1cc(Cl)ccc1Nc1ccnc2cc(-c3ccc(CN4CCSCC4)o3)ccc12 [GW560106] | 0 | 8 | 99.1 | 100 | 0 | 6 | 11 | 1 | 0 | 0 | 0 | 0 | 0 | 9 | 0 | 0 | 1 | 8 | 0 | 0
10 | NCCC(NC(=O)c1cc(Br)c(-c2ccnc3[nH]ccc23)s1)c1ccccc1.O=C(O)C(F)(F)F.O=C(O)C(F)(F)F (stereo not shown) [GSK1307810] | 16 | 0 | 25 | 53 | 28 | 8 | 0 | 24 | 12 | 0 | 0 | 0 | 6 | 7 | 2 | 8 | 9 | 66 | 95.5 | 45
11 | COC(=O)Nc1nc2ccc(Oc3ccc(NC(=O)Nc4cc(C(F)(F)F)ccc4F)cc3)cc2[nH]1.Cl [GW654607] | 10 | 14 | 96.6 | 100 | 0 | 89 | 47 | 0 | 0 | 0 | 0 | 0 | 17 | 0 | 3 | 0 | 0 | 0 | 0 | 0
12 | CCn1cnc2c(NCc3ccccc3)ncnc21 [SKF-96418] | 0 | 0 | 0 | 0 | 0 | 0 | 0 | 0 | 0 | 0 | 0 | 0 | 0 | 0 | 0 | 4 | 23 | 21 | 0 | 0
13 | c1ccc(Oc2ccc(Nc3ccnc4cc(-c5ccc(CN6CCCCC6)o5)ccc34)cc2)nc1 [GW567143] | 0 | 11 | 82 | 98.6 | 0 | 7 | 9 | 5 | 0 | 0 | 0 | 0 | 0 | 0 | 0 | 0 | 0 | 0 | 0 | 0
14 | Cl.O=C(Nc1ccc(Oc2ccc3[nH]c(NC(=O)c4ccco4)nc3c2)cc1)Nc1cc(C(F)(F)F)ccc1F [GW683134] | 0 | 8 | 92.6 | 100 | 14 | 27 | 14 | 0 | 0 | 100 | 0 | 100 | 0 | 8 | 99.9 | 18 | 0 | 0 | 0 | 0
15 | Cc1nn2c(=O)cc(N3CCO[C@H](C)C3)nc2n1Cc1cccc(Cl)c1Cl [GSK2373693] | 0 | 8 | 1 | 65 | 0 | 9 | 5 | 0 | 0 | 99.4 | 89 | 23 | 0 | 100 | 94 | 11 | 8 | 10 | 0 | 0
16 | O=C(Nc1n[nH]c2nc(-c3ccccc3)ccc12)C1CC1 [SB-708999] | 23 | 36 | 16 | 31 | 34 | 8 | 29 | 12 | 1 | 0 | 9 | 11 | 0 | 41 | 5 | 0 | 28 | 0 | 16 | 0
17 | COc1cccc(CC(=O)N2CCc3cc(-c4cn(C)c5ncnc(N)c45)ccc32)c1 [GSK2608899] | 0 | 4 | 88 | 99.2 | 20 | 12 | 0 | 0 | 0 | 83 | 0 | 6 | 14 | 0 | 27 | 0 | 0 | 19 | 0 | 2
18 | CN(c1ccc(NC(=O)Nc2cccc(Cl)c2)cc1)c1ccnc(N)n1.Cl [GW830707] | 0 | 10 | 97.5 | 100 | 20 | 1 | 15 | 23 | 0 | 0 | 11 | 0 | 20 | 48 | 0 | 3 | 0 | 0 | 11 | 3
19 | COc1cc(Nc2nccc(N3CCC(NC(=O)Nc4ccc5c(c4)OCO5)C3)n2)cc(OC)c1OC (stereo not shown) [GSK1379766] | 38 | 31 | 11 | 60 | 0 | 8 | 0 | 0 | 0 | 8 | 0 | 3 | 0 | 50 | 13 | 80 | 10 | 0 | 0 | 0
20 | CS(=O)(=O)c1cccc(CNc2nc(Nc3ccc4c(c3)CCC(=O)N4)ncc2C(F)(F)F)c1 | 0 | 4 | 15 | 62 | 32 | 14 | 10 | 0 | 3 | 0 | 9 | 0 | 3 | 0 | 0 | 0 | 28 | 10 | 0 | 32

Source: article PMC5540273 (PLoS ONE, 2017)
